Among all 360,000 compounds or so, about 9,100 (2.5%) were called active. About 4% were inconclusive and are not listed. The entries come from a sample that favours actives as a whole. Unmarked numbers belong to inactive results. Cut-off read from the data, not from the text of the source: active = max response below about -50%; inconclusive = no clear call, values can overlap the other calls; inactive = above that.

Max response, negative = inhibition data for 48 compounds are collected here from PubChem BioAssay AID652054 (National Center for Advancing Translational Sciences (NCATS), 2013).
% is set by controls: 0 for no effect and ±100 for the full control effect.

Chain of D(3) dopamine receptor (Homo sapiens) (P35462 whole entry, looked up): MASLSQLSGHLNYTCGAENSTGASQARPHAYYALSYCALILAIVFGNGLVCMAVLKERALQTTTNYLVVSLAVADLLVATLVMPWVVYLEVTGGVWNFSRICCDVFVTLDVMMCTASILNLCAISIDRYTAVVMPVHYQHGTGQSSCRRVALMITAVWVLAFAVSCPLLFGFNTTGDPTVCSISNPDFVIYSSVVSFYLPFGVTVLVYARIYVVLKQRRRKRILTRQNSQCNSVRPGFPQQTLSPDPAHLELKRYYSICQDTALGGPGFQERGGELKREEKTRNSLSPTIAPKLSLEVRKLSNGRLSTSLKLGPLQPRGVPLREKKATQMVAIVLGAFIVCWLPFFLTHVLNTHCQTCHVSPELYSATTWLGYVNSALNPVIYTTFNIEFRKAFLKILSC

The assay deals with D(3) dopamine receptor (Homo sapiens) (UniProt P35462). Put plainly: qHTS of D3 Dopamine Receptor Antagonist: qHTS. Particulars: D3R cells, DiscoveRx beta-arrestin luminescence, antagonist mode; hits give low values. An excerpt:
D3 DARs represent a very important target for the treatment of several neuropsychiatric disorders. Indeed, one of the most promising therapeutic applications for the D3 DAR is in the area of addiction and related disorders. […] These findings have been observed with a number of addictive substances including cocaine, amphetamine, nicotine, and alcohol. […] Antagonism of the D3 DAR may also be therapeutic in the treatment of schizophrenia or psychosis. […] Since the D3 DAR is expressed in areas of the CNS associated with the control of mood and emotion, it has been hypothesized that selective antagonism of the D3 DAR may be effective in treating psychosis without inducing the motor side effects typically seen with D2 DAR antagonists.
This part of the project aims to discover novel antagonist.
NIH Chemical Genomics Center [NCGC]
NIH Molecular Libraries Probe Centers Network [MLPCN]
Assay Submitter (PI): David Sibley, NINDS
Freshly passaged cells are plated in 1536 well white, solid bottom plates at a density of 1500 cells/well in 3microl of complete media. After an overnight incubation at 37 degrees C in 5% CO2, cells are loaded with 23nl of test compound from the compound library (as well as dopamine controls) using a 1536 pintool and incubated at 37 degrees C for 90 minutes. Two microliters of DiscoveRx reagent is then added to all cells, and they are incubated for an additional 30 - 60 minutes at room temperature. Following incubation, luminescence is measured on a ViewLux CCD-based luminometer reader using a 20 sec exposure time.
For orientation: In qHTS, concentration-response curves come from the screen itself.
In the case of `Cc1ccc(C2CN(C)CC2C(=O)c2ccc(F)cc2)cc1` (stereo not drawn), the max response, negative = inhibition is -102% (active). To `CC(=O)NCC1=C(c2ccc3ccccc3c2)C[C@@H]2CC[C@H]1N2Cc1ccco1` belongs -16.9%; to `CN1CCN(C(=O)COc2ccc(C(C)(C)C)cc2Br)CC1`, 0%; to `Fc1ccc(C2N3CCCN23)cc1` (stereo not drawn), 17.3%.

In the case of `Cc1ccc(-n2c(-c3ccc([N+](=O)[O-])cc3)nc3ccccc3c2=O)cc1`, the max response, negative = inhibition is 7.83%.

Turning to `Fc1cccc(F)c1CN1CCN(Cc2c(F)cccc2F)CC1`, the max response, negative = inhibition was -59.3% (active). The result for `CC(=O)NC(=O)NC(C)Cc1ccccc1` (stereo not drawn) reads 0%.

On to `CC(C)CN1Cc2cc(N3CCCCC3)ccc2-n2nncc2C1`, for which the max response, negative = inhibition was -13.6%. As for `CC(=O)C1(O)CCC2C3CCC4=C(Cl)C(=O)CCC4(C)C3CCC21C` (stereo not drawn), the max response, negative = inhibition was -13.9%. The result for `c1cc2c(cc1C1OCC3C(c4ccc5c(c4)OCO5)OCC13)OCO2` (stereo not drawn) reads 1.57%.

As for `Cc1ccc(P(=S)(c2ccc(C)o2)N2CCOCC2)o1`, the max response, negative = inhibition is 14%. The result for `Cc1cc(C)cc(NC(=S)NC2CC3CCCC(C2)N3Cc2cccs2)c1` (stereo not drawn) reads -81.8% (active); that for `CN1CCN(Cc2ccccc2C(F)(F)F)CC1`, -22.2%. For `CCC1(CC(C)c2ccccc2)C(=O)NC(=O)NC1=O` (stereo not drawn), the max response, negative = inhibition was 6.61%. To `Cc1nc2nc(C)c(CCC(=O)N3CCC4(CC3)OCCO4)c(C)n2n1` belongs -10.8%; to `O=C(COC(=O)Cc1ccccc1)Nc1ccc(F)cc1`, 6.49%; to `C[C@]12CC[C@H](O)CC1=C([N+](=O)[O-])CC1C2CC[C@@]2(C)C1CC[C@@H]2O` (stereo partly drawn), 10.3%. As for `CSc1ccc(C(=O)C2CCCN(Cc3ccn[nH]3)C2)cc1` (stereo not drawn), the max response, negative = inhibition was 2.56%. As to `Cc1ccc(CN2CCCC(C(=O)c3ccc4c(c3)OCO4)C2)cc1C` (stereo not drawn), the max response, negative = inhibition was -74.3% (active). Turning to `CC(=O)OC1C2(CC3N4C(=O)C5(CO)SSC4(CC31O)C(=O)N5C)OC(C)C(C)(C)C2=O` (stereo not drawn), the max response, negative = inhibition was -98.1% (active). The result for `Cn1c(O)c(C(=Nc2ccc(F)cc2)c2ccccc2)c(=O)n(C)c1=O` reads -8.88%; that for `COc1ccc(C(=O)C2CCCN(Cc3ccc(C)s3)C2)cc1OC` (stereo not drawn), 1.99%.

Take `O=c1[nH]c2ccccc2n1C1CCN(C(c2ccnc3ccccc23)c2nnnn2Cc2ccccc2)CC1` (stereo not drawn): the max response, negative = inhibition is 9.58%. The result for `Nc1ccc(C(=O)N/N=C2/CN3CCC2CC3)cc1` reads -6.03%; that for `COc1ccc(N=Cc2c(O)n(C)c(=O)[nH]c2=O)cc1`, -8.25%. The result for `C[C@]12CCC3C(CC[C@H]4[C@H](O)[C@H](O)CC[C@]34C)C1CC[C@@H]2O` (stereo partly drawn) reads 2.6%; that for `Cc1cccc(-n2c(C)nc3cc(C(=O)N4CCC5(CC4)OCCO5)ccc32)c1`, -5.12%. Regarding `CN(C)S(=O)(=O)c1cc(C(=O)N2CCC(C(=O)O)(c3ccccc3)CC2)ccc1Cl`, the max response, negative = inhibition was -1.23%. Regarding `c1ccc(N2Cc3ccccc3-n3nncc3C2)nc1`, the max response, negative = inhibition was -20.4%. Consider `COc1c(O)ccc2c1-c1c3c(cc4c1C(C2)N(C)CC4)OCO3` (stereo not drawn), for which the max response, negative = inhibition was -20.5%.

Consider `C=CCN1C(=O)NC(=O)/C(=C/c2ccc(OCC(=O)Nc3ccc(C)cc3)cc2)C1=O`, for which the max response, negative = inhibition is -2.43%. The result for `O=C(Cc1ccccc1[N+](=O)[O-])N1CCN(Cc2ccc3c(c2)OCO3)CC1` reads -4.07%. The result for `Cc1ccc(Cn2nnnc2CN2CCC(n3nnc4ccccc43)CC2)cc1` reads -69% (active); that for `Cc1ccsc1C(=O)C1CCCN(Cc2ccc(O)cc2)C1` (stereo not drawn), -22.3%; that for `CCOc1cccc(=NC2CCCCC2)c2c(C)[nH]c(C)c12`, 13.5%. To `CCOC(=O)C(O)(c1ccc(NC(=O)c2ccco2)c(OC)c1)C(F)(F)F` (stereo not drawn) belongs 44%; to `COc1cccc(CN2CCCC(C(=O)c3ccccc3SC)C2)c1O` (stereo not drawn), -25.9%; to `O=C1NC(=O)C(Cc2ccccc2)C(=O)N1`, 4.35%. `O=C(O)C1CSC(c2cccnc2)N1` (stereo not drawn): the max response, negative = inhibition was -75.1% (active). The result for `CCOC(=O)C1CN(C)CCC1=O` (stereo not drawn) reads -50.3% (active); that for `Clc1ccc2nc3c(c(-c4ccccc4)c2c1)CNCC3`, -1.49%; that for `COc1cc(C(c2c(O)c3ccccc3oc2=O)c2c(C)n(C)n(-c3ccccc3)c2=O)ccc1O` (stereo not drawn), 9.1%. Take `OC(Cn1c2ccccc2c2ccccc21)C[n+]1ccccc1` (stereo not drawn): the max response, negative = inhibition is -9.75%. As for `Cc1nc2ccccn2c1P(=S)(N1CCCCC1)N1CCCCC1`, the max response, negative = inhibition is 12%. To `O=c1[nH]c2ccccc2n1C1CCN(C(c2ccccc2)c2nnnn2Cc2ccccc2)CC1` (stereo not drawn) belongs 71.4%; to `c1ccc(C(CN2CCCCC2)c2ccccc2)cc1`, 5.85%; to `CCC(=O)OC(Cc1ccccc1)(c1ccccc1)C(C)CN(C)C` (stereo not drawn), -66% (active).

`COC(=O)C1=C(c2ccc(OCc3ccccc3)cc2)C[C@@H]2CC[C@H]1N2C(=O)NCc1ccc(Cl)cc1`: the max response, negative = inhibition is -2.39%.
